Laboratory results from PubChem BioAssay AID1645851 (National Center for Advancing Translational Sciences (NCATS), 2021).
Where “and” joins values, the source holds several entries; their conditions need not be identical. Equal values may be shown once. The campaign covered roughly 140,000 compounds. About 1,200 (0.86%) were called active. The full list was thinned out, with actives kept by preference. Unmarked numbers belong to inactive results. Cut-off read from the data, not from the text of the source: active = activity change below about -25%; inactive = the rest.

target: Inositol hexakisphosphate kinase 1 (Homo sapiens) (UniProt Q92551); assay: Primary qHTS assay for small molecule inhibitors of Inositol hexaphosphate kinase 1 (IP6K1); details: ADP-Glo luminescence, 2 h, hits give low values; note: series mostly up to about 58 µM
Text: Assay Provider: Huijun Wei, M.S., Ph.D. School of Medicine, Johns Hopkins University, Baltimore, MD Inositol hexakisphosphate kinases (IP6Ks) catalyze pyrophosphorylation of inositol hexakisphosphate (IP6) into inositol 5-diphospho-1,2,3,4,6-pentakisphosphate (IP7), which is involved in numerous areas of cell physiology including glucose homeostasis, blood coagulation and neurological development. Inhibition of IP6Ks may be effective for the treatment of Type II diabetes, thrombosis, and psychiatric disorders. We performed a quantitative high throughput screen (qHTS) of 158,410 compounds for IP6K1 inhibitors using ankinase activity ADP-Glo Max assay. […] Medicinal chemistry SAR efforts in three chemical series identified potent IP6K1 inhibitors, which were further validated in an orthogonal LC-MS IP7 analysis.
PROTOCOL TABLE SEQUENCE No. (e.g., 1, 2, 3, etc.); […] (e.g., Cells, Incubation, Reagent, etc.); VALUE and DESCRIPTION. 1. Reagent, 3 uL of 1.3 mM ATP and 130 uM IP6 mixture in assay buffer was dispensed to a white, 1536-well assay plate. 2. Compound, 23 nL of compounds of the top two doses (57.5 uM and 19.1 uM final concentration) of the libraries were dispensed into the mixture using the Kalypsis pintool. 3. Reagent, 1 uL of 2.4 uM IP6K1 was dispensed to the assay plates. 4. Incubation, 2 hr incubation at room temperature. 5. Reagent, 2 uL of ADP-Glo reagent was added to the wells. 6. Incubation, 1 hr incubation at room temperature. 7. Reagent, 4 uL or ADP-Glo substate was added to the wells. 8. Incubation, 45 min incubation at room temperature. 9. Detection, luminescence signal was detected using the ViewLux microplate imager (PerkinElmer).
% is set by controls: 0 for no effect and ±100 for the full control effect.

Chain of Inositol hexakisphosphate kinase 1 (Homo sapiens) (Q92551 whole entry, looked up): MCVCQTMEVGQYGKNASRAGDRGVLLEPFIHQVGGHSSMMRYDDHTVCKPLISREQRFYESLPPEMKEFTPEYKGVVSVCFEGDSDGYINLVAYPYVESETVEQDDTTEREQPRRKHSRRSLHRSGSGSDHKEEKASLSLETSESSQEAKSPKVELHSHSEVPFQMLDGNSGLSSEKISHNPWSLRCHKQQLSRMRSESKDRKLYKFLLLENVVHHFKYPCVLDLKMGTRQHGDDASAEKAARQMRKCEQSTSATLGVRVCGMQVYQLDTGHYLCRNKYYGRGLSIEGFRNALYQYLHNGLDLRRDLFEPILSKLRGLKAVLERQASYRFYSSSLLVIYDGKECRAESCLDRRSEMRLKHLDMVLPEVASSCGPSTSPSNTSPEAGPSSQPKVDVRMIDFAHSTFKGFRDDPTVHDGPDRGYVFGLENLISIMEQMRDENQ

Row | Structure (SMILES) | activity change
1 | O=C(NCc1ccc2c(c1)OCO2)C1CCCN(Cc2cccc(-c3cccs3)c2)C1 (stereo not given) | -3.87%
2 | COc1ccc(-c2cc(C(=O)NCC(F)(F)F)c3c(C4CCCN4)nn(C)c3n2)cc1 (stereo not given) | -2.22%
3 | CCc1ccccc1N1C(=O)CN(S(=O)(=O)CC)CC1(C)C(=O)NC1CCCCC1 (stereo not given) | -30.6% (active)
4 | O=[S+]([O-])(c1ccccc1)N1CC2(COCCN(Cc3cc(F)ccc3F)C2)C1 | 8.88%
5 | C=CCCC(CN1CCCC1)Oc1ncc(F)c(N2CCCC2)n1 (stereo not given) | -2.11%
6 | CCOc1ccc(C(=O)N2CCC(c3n[nH]c(=O)n3-c3ccccc3)CC2)cc1OCC | -6.36%
7 | O=C(C1CCN(Cc2ccccc2-c2ccccc2F)CC1)N1CCC(c2ccccc2)CC1 | 20.1%
8 | CN(C)C[C@@H]1CN(c2ccncn2)C[C@H]1NC(=O)c1cc(C2CC2)[nH]n1 | 3.23%
9 | COc1ccc(N2CCN(S(=O)(=O)CCNC(=O)C(c3ccccc3)c3ccccc3)CC2)cc1 | 23.7%
10 | COc1ccccc1-c1cccc(C(=O)N2CCN(C(=O)Cc3ccc(F)cc3)CC2)c1 | 5.42%
11 | Cc1ccccc1C(=O)N1CCCC(C(=O)N2CCC(c3ccccc3)CC2)C1 (stereo not given) | -2.33%
12 | COc1ccc(CCC(=O)NCCc2csc(-c3ccc(Cl)cc3)n2)cc1 | -1.97%
13 | Cc1noc(-c2ccc(OC3CN(C(=O)c4ccco4)C3)cc2)n1 | 5.28%
14 | CC1=C(C(=O)Nc2ccccc2Cl)C(c2cccs2)n2ncnc2N1 (stereo not given) | -26.4% (active)
15 | Cc1ccc(CN2C(=O)[C@@H]3C[C@@H](O)CN3C3(CN(Cc4ccc(C(F)(F)F)cc4)C3)C2=O)o1 | -6.91%
16 | CSc1ccc(-c2ccc(C=O)cc2)cc1 | -28.5% (active)
17 | COCCn1c(=O)n([C@H]2CCCN(C(=O)CCc3ccccc3)C2)c2ncccc21 | 6.71%
18 | CCn1c2ccccc2c2cc(CN3CCN(Cc4cccc(Cl)c4)CC3)ccc21 | -4.05%
19 | CC(C)(C)OC(=O)N1CCC(c2c(C(=O)N3CCc4ccccc4C3)cnn2-c2ccc(F)cc2)CC1 | -28.8% (active)
20 | CCNC(=O)CCc1c(CC)nn(-c2ccc(F)cc2)c1Oc1ccccc1 | 1.63%
21 | Cc1ccc(SCC(=O)Nc2ccc3oc(-c4ccccc4C)nc3c2)cc1 | 18.6%
22 | CCOC(=O)c1ccc(NC(=O)CCn2cnnn2)cc1 | 7.68%
23 | Nc1nc2c(s1)C(c1ccccc1)CC(=O)N2 (stereo not given) | -56.5% (active)
24 | CC(C)(C)c1ccc(C(=O)Nc2cc(Cl)c(Br)cc2C(=O)O)cc1 | -35.3% (active)
25 | Cc1ccccc1NC(=O)c1c(NC(=O)c2ccccc2F)sc2c1CCC(C)C2 (stereo not given) | -11.5%
26 | Cc1ccncc1C(=O)N1CCC2(CC1)CC(c1ccccc1)C(=O)N2C (stereo not given) | -28.9% (active)
27 | Cc1cc(C(=O)N2CCC3(CCCNC3=O)C2)ccc1N1CCOCC1 (stereo not given) | 11%
28 | COc1ccccc1-c1cc(-c2cccc([S+](C)(=O)[O-])c2)c2onc(C)c2n1 | 2.9%

Row | Structure (SMILES) | activity change
29 | Cc1noc2c(-c3cccc(CO)c3)cc(-c3ccccc3)nc12 | -16.9%
30 | O=C(c1ccccc1)N1CCNc2cnc(Nc3cccc(C(F)(F)F)c3)nc2C1 | 4.76%
31 | Cc1cccc(C)c1-c1nc(C(=O)N2CCN(c3ncccn3)CC2)n2ccccc12 | 8.82% and 13.4%
32 | CC(C)(C)OC(=O)N1CCC(c2c(C(=O)NCc3ccccn3)cnn2-c2ccc(F)cc2)CC1 | -1.08%
33 | CC1(C)[C@H](Cc2cc(CC3CCCCC3)on2)C[C@@H]1NC(=O)C1CCC1 | -13.8%
34 | Cc1ccc(-c2nnc3ccc(-c4ccoc4)nn23)nc1 | -36.1% (active)
35 | Cn1nc(C2CCCN(C(=O)NCc3ccccc3)C2)n(Cc2ccccc2)c1=O (stereo not given) | -4.56%
36 | CC(=O)Nc1cccc(C(=O)N2CCCN(c3cc(-c4ccc(Br)cc4)[nH]n3)CC2)c1 | -10.1%
37 | O=C(Nc1cccnc1)[C@@H]1C[C@@H](c2ccc(F)cc2)N([S+](=O)([O-])c2ccccc2)C1 | 19.9%
38 | CCOc1ccccc1NC(=O)C1CCCN(S(=O)(=O)c2cn(C)cn2)C1 (stereo not given) | -25.5% (active)
39 | CCOc1ccccc1CNC(=O)C1CCCN(S(=O)(=O)c2ccc3c(ccn3C)c2)C1 (stereo not given) | -3.08%
40 | O=C(Nc1cccc(NC(=O)c2ccc(Br)cc2)c1)c1ccccc1 | -16%
41 | COC(=O)[C@H](NC(=O)[C@@H]1C[C@H](NC(=O)Nc2ccc(F)cc2F)CN1C(C)=O)C(C)C | -6.82%
42 | COc1ccc(C(=O)N2CCCC2C(=O)N2CCCC2c2nc3ccncc3[nH]2)cc1 (stereo not given) | 15.6%
43 | O=C(Nc1ccc(F)cc1)c1nc2cccnc2n(Cc2ccccc2)c1=O | 14.3%
44 | CCOc1ccccc1NC(=O)C1=C(C)Nc2ncnn2C1c1ccc(NC(C)=O)cc1 (stereo not given) | -19.2%
45 | CC1=C(C(=O)N(C)C)C(c2ccc(Cl)cc2)N2C(CC(=O)NC(C)c3ccccc3)=CSC2=N1 (stereo not given) | 33.5%
46 | CCOc1cccc2c1N[C@@H](c1ccc(C(=O)O)cc1)[C@H]1CC=C[C@@H]21 | -85.5% (active)
47 | O=c1cc(-c2cccnc2)oc2c(-c3cccc(CO)c3)nccc12 | -18.5%
48 | O=C(NCc1ccccc1)c1c(-c2ccccc2)cc(=O)n2c1CCCC2 | 5.1%
49 | COC(=O)NC1CCN(Cc2ccc(-c3cc(F)ccc3OC)cc2)C1 (stereo not given) | 6.69%
50 | CCCS(=O)(=O)c1ncc(Cl)c(C(=O)Nc2scc(-c3ccccc3)c2C(=O)OCC)n1 | -31.2% (active)
51 | CC(=O)c1cc(CC(=O)NCc2cc(F)c(F)cc2F)cs1 | -1.78%
52 | CCOC(=O)c1ccc(NC(=O)c2csc3c2CCCCC3)cc1 | 3.62%
53 | CC(C)(Oc1nn(Cc2cccc(Cl)c2)c2ccccc12)C(=O)Nc1cccnc1 | -0.544%
54 | CC[C@@]1(C(=O)O)C[C@H](C(=O)N(C)CC(=O)O)[C@H](c2ccc(OC)cc2)N1C | 9.58%
55 | O=C1CCN(CC(O)COc2ccccc2)c2cc3c(cc2CN1CC1CC1)OCO3 (stereo not given) | -10.5%
